Several values for one entry are separate records, joined by “and”; a condition that tells them apart may be missing. Identical values can stand only once. Records with an inconclusive call do not appear. For some of these results: Entries with a potency or affinity are not part of this list. Activity calls are given as the source filed them.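 Rule for the calls, unless noted: active = thallium flux through the channel raised or lowered by more than 3 SD from vehicle-only wells, actives on both sides; inactive = the rest.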
Columns and labels:
[1] = hESC survival regulators, cell-based (AID 493140; call rule not given here;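 note: cells exposed to compounds for four days before counting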); details: human embryonic stem cell survival screen; stronger effect = higher value
[2] = liver-stage malaria parasite growth inhibition, primary screen, cell-based, HepG2, luciferase luminescence, HepG2 viability (AID 624349; in the data active = parasite load remaining mostly below about 12%, no sharp cut-off; inactive = mostly above about 10%;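 note: 100% = mean of DMSO negative control wells on the same plate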); details: P. berghei liver stage in HepG2, luciferase luminescence, concentration not given here; parasite load remaining: stronger effect = lower value; viability: measured here: HepG2 viability without parasites
[3] = Cy5 fluorescence interference with SSB-bound oligo, artefact control for HCV NS3 helicase inhibitor project, biochemical, NIH Clinical Collection, E. coli SSB (AID 743268; call rule not given here)
[4] = tested on: Hepatitis C virus NS3 helicase; test: HCV NS3 helicase inhibitors, primary screen, biochemical, fluorescence polarization, NIH Clinical Collection (AID 743270; call rule not given here); details: NS3 helicase binding to Cy5-dT15 DNA, stronger effect = higher value, concentration not given here
[5] = target: Single-stranded DNA-binding protein (Escherichia coli (strain K12)) (UniProt P0AGE0); test: E. coli SSB displacement from DNA, counter-screen for HCV NS3 helicase inhibitor project, biochemical, fluorescence polarization, NIH Clinical Collection (AID 743271; in the data active = inhibition above about 28%); details: stronger effect = higher value, concentration not given here
[6] = fluorescence interference in NS3h assay format, artefact control for HCV NS3 helicase inhibitor project, biochemical, NIH Clinical Collection (AID 743272; call rule not given here;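 note: HCV NS3 helicase with a Cy5 labelled single stranded DNA probe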); details: fluorescence interference counterscreen, stronger effect = lower value
[7] = tested on: Neuropilin-2 / VEGF-C interaction (human); test: inhibitors of NRP2–VEGF-C binding, biochemical, microplate binding format, z-score (AID 743281; call rule not given here); details: microplate NRP2/VEGF-C binding assay; stronger effect = lower value
[8] = stimulators of nuclear beta-catenin in C2C12, primary screen, imaging, WNT3A-conditioned medium, mouse C2C12, NPC library (AID 1117326; in the data active = nuclear beta-catenin stimulation mostly above about 4.2%, no sharp cut-off; inactive = mostly below about 10%); details: stronger effect = higher value
[9] = stimulators of insulin release from INS-1E, primary screen, cell-based, 5 mM glucose, NPC library (AID 1117329;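 active = compound raises insulin release from rat beta cells at 5 mM glucose, no numeric limit stated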); details: rat INS-1E insulin secretion, at 10 µM, stronger effect = higher value
[10] = growth inhibition of GSK3B-pretreated HCT116 cells – cell-based, CellTiter-Glo, 0.2 to 20 µM (AID 1117336;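 active = compounds lowering colon cancer cell viability after pretreatment blocking the GSK3B kinase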); details: HCT116 viability after GSK3B inhibitor, at 20 µM, stronger effect = higher value
[11] = inhibition of endothelial tube formation, primary screen, imaging, VEGF stimulated, CD31 staining, tube area, NPC library (AID 1117340;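 active = compound that reduces growth-factor-driven endothelial tube area in a mixed cell culture, no cutoff stated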); details: VEGF-stimulated ADSC/ECFC co-culture, at 10 µM, stronger effect = higher value
[12] = glucagon-like peptide 1 release enhancers, primary assay, NCI-H716 cell line, NPC library (AID 1117341;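 active = compound raises GLP1 secretion from the human gut endocrine cells, with no numeric limit stated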); details: NCI-H716 cells, at 10 µM, stronger effect = higher value
[13] = HCT116 colon cancer cell growth inhibition, primary screen, CellTiter-Glo luminescence, NPC library (AID 1117342;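 active = compounds that lower survival of HCT116 colon cancer cells in the luminescence readout, no numeric limit stated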); details: at 20 µM (top of the series)
[14] = CellTiter-Glo luminescent readout of SW480 viability loss, NPC library primary (AID 1117343;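 active = compounds that lower viability of the colon cancer cells in the luminescence readout, with no numeric limit stated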); details: CellTiter-Glo luminescence; at 20 µM (top of the series)
[15] = decreased DLD-1 cellular survival, CellTiter-Glo luminescent readout, NPC compound collection, primary HTS (AID 1117346;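 active = compounds that lower survival of DLD-1 colon cancer cells in the luminescence readout, no cutoff given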); details: DLD-1 viability, CellTiter-Glo luminescence; at 20 µM (top of the series)
[16] = modulation of C. elegans fzo-1 (AID 1259413; call rule not given here;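 note: fzo-1 mutant C. elegans worms in liquid wells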); details: C. elegans fzo-1 modulator screen, mean read-out; stronger effect = higher value
[17] = sensitizers of A549 cells to miR-34 induction, primary screen, imaging, A549 dox-inducible miR-34, nuclei and caspase counts (AID 1347080;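 active = compounds whose cell count with miR-34 switched on is under 0.7 times the count with it off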); details: A549 miR-34 inducible, Hoechst nuclei count, 48 h
[18] = survival rescue of mitochondrial mutant cells in low glucose, primary screen, MELAS cybrids, Rieske KO mouse fibroblasts, CellTiter-Glo (AID 1508586;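 active = mean z-score across replicates of 1.96 or higher in either the MELAS or the Rieske mutant cell line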;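 note: z relative to plate mean and SD of compound and empty wells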)
[19] = target: NAD(+) hydrolase SARM1 (Homo sapiens) (UniProt Q6SZW1); test: SARM1 TIR NADase inhibitors, cell lysate, NAD-Glo luminescence (AID 1508614;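 active = compound whose remaining NAD level is above about 45 nM, limit read from the data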;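 note: higher remaining NAD means stronger inhibition of SARM1 NADase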); details: SAM-TIR HEK293T lysate NADase, at 1 µM, stronger effect = higher value
[20] = viability rescue of complex I mutant cybrids, primary screen, cell-based, galactose medium, ATP luminescence (AID 1645843;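 active = z-score of at least 1.8 in each of two replicates, scored against plate mean and spread of sample wells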;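 note: positive z means more ATP and so rescue of galactose-driven cybrid death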); details: complex I mutant cybrid cells, 72 h, stronger effect = higher value
[21] = tested on: F380Y; test: modulators of BK channel variants, profiling panel, selectivity assay, cell-based, U2OS BacMam, thallium flux, beta subunits (AID 1259406); details: at 30 µM;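 note: initial slope of Thallos dye fluorescence rise after thallium is added; log ratio against the mean of 0.3% DMSO vehicle wells on the same plate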
[22] = tested on: F380Y/beta1; test: as above; details: at 30 µM
[23] = tested on: F380Y/beta2Delta; test: as above; details: at 30 µM
[24] = tested on: F380Y/beta4; test: as above; details: at 30 µM
[25] = target: Calcium-activated potassium channel subunit alpha-1 (Homo sapiens) + Leucine-rich repeat-containing protein 26 (Homo sapiens) (UniProt Q12791+Q2I0M4); test: as above; details: F380Y/Slo1WT/gamma1, at 30 µM
[26] = tested on: R275C; test: as above; details: at 30 µM
[27] = tested on: R275C/beta1; test: as above; details: at 30 µM
[28] = tested on: R275C/beta2Delta; test: as above; details: at 30 µM
[29] = tested on: R275C/beta4; test: as above; details: at 30 µM
[30] = tested on: R275C/Slo1WT/beta2; test: as above; details: at 30 µM
[31] = polyglutamine-triggered caspase-3 activation inhibitors, cell-based (AID 1583); details: polyglutamine-induced caspase-3 activation, cell assay; stronger effect = higher value;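 tested at 10 µM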
[32] = suppressors of polyQ aggregation in yeast, 75Q-TubU reporter (AID 1593); details: Yeast 75Q polyglutamine aggregation reporter
[33] = rescue of polyQ-huntingtin neuronal dysfunction in worms, whole organism, C. elegans mechanosensory neurons, N-terminal huntingtin (AID 1599); details: touch response, stronger effect = higher value
[34] = inhibitors of mitochondrial cytochrome c release, biochemical, purified mitochondria (AID 1603); details: stronger effect = lower value;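 note: mouse liver mitochondria challenged with calcium chloride; signal normalized to the plate average as 100%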
[35] = inhibitors of polyQ protein aggregation (AID 1604); details: polyglutamine-induced protein aggregation inhibition assay; stronger effect = higher value; tested at 2.5 µM
[36] = enhancers of glutamate uptake in motor neurons, MN-1 cell line (AID 1612); details: MN-1 motor neuron cells, stronger effect = higher value;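 note: tested at 1 µM final; 0% = mean of DMSO vehicle wells on each plate; positive means more glutamate uptake than control and negative means less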
[37] = reducers of polyQ inclusions in PC12 cells, cell-based, NGF-treated PC12, GFPQ80 (AID 1614); details: PC12 NGF-treated GFP-polyQ80 inclusion reduction;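 note: lower means fewer inclusions and 0 means no inclusions at all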
[38] = suppressors of polyglutamine aggregation in yeast, 75Q-TubH (AID 1616); details: S. cerevisiae 75Q-TubH polyglutamine aggregation suppression; stronger effect = higher value
[39] = circadian clock period modulators, cell-based, LOPAC library, luminescence reporter (AID 2774; call rule not given here;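 note: values are relative to mean of DMSO wells on each plate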); details: circadian reporter cells, at 7 µM, actives lie on both sides
[40] = tested on: Hepatitis C virus NS3 helicase; test: HCV NS3 helicase inhibitors, primary screen, biochemical, fluorescence polarization, LOPAC1280 library (AID 687035; in the data active = inhibition above about 37%); details: Purified HCV NS3 helicase, Cy5-dT15 ssDNA binding fluorescence polarization; stronger effect = higher value; concentration not given here
[41] = Cy5 fluorescence quenching or enhancement artefacts, artefact control for HCV NS3 helicase inhibitor project, biochemical, LOPAC1280 (AID 687037; call rule not given here); details: Cy5-DNA-NS3h complex fluorescence interference counterscreen
[42] = target: 6-phosphogluconate dehydrogenase, decarboxylating (Homo sapiens) (UniProt P52209); test: 6PGD enzyme inhibitors, primary screen, biochemical, human, recombinant enzyme, NADPH absorbance (AID 1159550;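 active = at least 20% inhibition of 6-phosphogluconate dehydrogenase activity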); details: recombinant 6PGD, NADPH absorbance 341 nm; at 10 µM; stronger effect = higher value
[43] = differential killing of epithelial or mesenchymal cells, primary screen, imaging, PC-3E GFP, TEM4-18 mCherry, co-culture (AID 1345086;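 active = compounds killing one labelled cell type while sparing the other, by normalised counts and ratio limits, not self-fluorescent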;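 note: cells exposed to compound for 72 h before imaging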;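 for red/green cell ratio (normalised): normalised mesenchymal count divided by normalised epithelial count so high means epithelial killing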); details: imaging cell counts, at 1 µM
[44] = growth inhibition of DIPG glioma cells, dose response, cell-based, JHH-DIPG-1, MIPE4.0, CellTiter-Glo, qHTS (AID 1347062; cut-off not given, nearly all actives have AC50 up to about 27 µM); details: JHH-DIPG-1 viability, CellTiter-Glo ATP luminescence
[45] = growth inhibition of DIPG glioma cells, dose response, cell-based, SU-DIPG-XIII, MIPE5.0, CellTiter-Glo, qHTS (AID 1347064; cut-off not given, nearly all actives have AC50 up to about 23 µM); details: SU-DIPG-XIII viability, CellTiter-Glo ATP luminescence
[46] = viability loss in pontine glioma line – cell-based, SU-DIPG-XXV, MIPE5.0, CellTiter-Glo, qHTS, dose response (AID 1347065; cut-off not given, nearly all actives have AC50 up to about 26 µM;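 note: cells exposed to compound for 48 hours before ATP readout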); details: CellTiter-Glo ATP luminescence
[47] = SU-DIPG-VI glioma cell viability, MIPE4.0 library, CellTiter-Glo luminescence, qHTS (AID 1347066; cut-off not given, nearly all actives have AC50 up to about 30 µM;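 note: cells exposed to compound for 48 hours before readout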); details: CellTiter-Glo ATP luminescence
[48] = JHH-DIPG-1 glioma cell viability, MIPE5.0 library, CellTiter-Glo luminescence, qHTS (AID 1347067; cut-off not given, nearly all actives have AC50 up to about 26 µM;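 note: cells exposed to compound for 48 hours before readout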); details: JHH-DIPG-1 glioma viability, CellTiter-Glo ATP luminescence
[49] = SU-DIPG-XXV glioma cell viability, MIPE5.0 library, qHTS (AID 1347068; cut-off not given, nearly all actives have IC50 up to about 30 µM)
[50] = phospholipid biosynthesis inhibitors in animal cells, primary screen, cell-based, LOPAC library, screen 4 (AID 1347384; call rule not given here); details: phospholipid biosynthesis inhibition screen, at 10 µM
[51] = target: Mitogen-activated protein kinase 7 (Homo sapiens) (UniProt Q13164); test: ERK5 transactivation activators in reporter cells, primary screen, cell-based, HTS (AID 1508626;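 active = luciferase signal above three times the same-plate solvent-only control wells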;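 note: luciferase driven by Gal4-ERK5 fusion binding five Gal4 sites before minimal TATA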); details: HeLa Gal4-ERK5 transactivation, 18 h, at 5 µM, stronger effect = higher value
[52] = MELAS cybrid survival, CellTiter-Glo 48 h, stronger effect = higher value
[53] = Rieske KO mouse fibroblast survival, CellTiter-Glo 72 h

Calcium-activated potassium channel subunit alpha-1 (Homo sapiens) + Leucine-rich repeat-containing protein 26 (Homo sapiens), sequence (Q2I0M4 whole entry, looked up, one chain of several): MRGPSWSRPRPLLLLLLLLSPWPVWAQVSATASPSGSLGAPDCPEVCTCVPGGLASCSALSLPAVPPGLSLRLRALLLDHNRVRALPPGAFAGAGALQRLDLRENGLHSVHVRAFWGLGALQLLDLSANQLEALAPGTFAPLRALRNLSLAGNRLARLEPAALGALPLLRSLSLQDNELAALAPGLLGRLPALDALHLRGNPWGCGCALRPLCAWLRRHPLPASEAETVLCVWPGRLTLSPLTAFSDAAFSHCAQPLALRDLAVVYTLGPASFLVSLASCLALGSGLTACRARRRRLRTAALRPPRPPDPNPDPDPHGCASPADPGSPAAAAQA
NAD(+) hydrolase SARM1 (Homo sapiens), sequence (Q6SZW1 whole entry, looked up): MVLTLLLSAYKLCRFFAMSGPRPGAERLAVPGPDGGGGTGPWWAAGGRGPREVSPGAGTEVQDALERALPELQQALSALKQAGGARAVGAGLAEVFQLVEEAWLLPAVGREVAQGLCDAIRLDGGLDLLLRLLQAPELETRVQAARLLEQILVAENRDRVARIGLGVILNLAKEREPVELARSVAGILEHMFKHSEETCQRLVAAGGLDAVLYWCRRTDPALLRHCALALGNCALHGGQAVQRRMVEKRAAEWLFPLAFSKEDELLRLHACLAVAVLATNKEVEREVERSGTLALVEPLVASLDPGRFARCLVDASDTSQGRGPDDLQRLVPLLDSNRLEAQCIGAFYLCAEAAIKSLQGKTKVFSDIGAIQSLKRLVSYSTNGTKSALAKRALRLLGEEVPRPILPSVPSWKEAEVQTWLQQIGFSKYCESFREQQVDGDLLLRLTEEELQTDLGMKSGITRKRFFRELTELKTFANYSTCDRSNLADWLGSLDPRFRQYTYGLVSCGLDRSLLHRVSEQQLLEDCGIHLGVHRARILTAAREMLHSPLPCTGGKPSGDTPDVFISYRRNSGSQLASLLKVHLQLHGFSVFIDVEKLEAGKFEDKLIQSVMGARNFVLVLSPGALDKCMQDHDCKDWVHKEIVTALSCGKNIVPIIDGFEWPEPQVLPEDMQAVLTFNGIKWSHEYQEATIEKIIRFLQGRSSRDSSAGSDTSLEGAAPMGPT
Mitogen-activated protein kinase 7 (Homo sapiens), sequence (Q13164 whole entry, looked up, the tested form may be a part): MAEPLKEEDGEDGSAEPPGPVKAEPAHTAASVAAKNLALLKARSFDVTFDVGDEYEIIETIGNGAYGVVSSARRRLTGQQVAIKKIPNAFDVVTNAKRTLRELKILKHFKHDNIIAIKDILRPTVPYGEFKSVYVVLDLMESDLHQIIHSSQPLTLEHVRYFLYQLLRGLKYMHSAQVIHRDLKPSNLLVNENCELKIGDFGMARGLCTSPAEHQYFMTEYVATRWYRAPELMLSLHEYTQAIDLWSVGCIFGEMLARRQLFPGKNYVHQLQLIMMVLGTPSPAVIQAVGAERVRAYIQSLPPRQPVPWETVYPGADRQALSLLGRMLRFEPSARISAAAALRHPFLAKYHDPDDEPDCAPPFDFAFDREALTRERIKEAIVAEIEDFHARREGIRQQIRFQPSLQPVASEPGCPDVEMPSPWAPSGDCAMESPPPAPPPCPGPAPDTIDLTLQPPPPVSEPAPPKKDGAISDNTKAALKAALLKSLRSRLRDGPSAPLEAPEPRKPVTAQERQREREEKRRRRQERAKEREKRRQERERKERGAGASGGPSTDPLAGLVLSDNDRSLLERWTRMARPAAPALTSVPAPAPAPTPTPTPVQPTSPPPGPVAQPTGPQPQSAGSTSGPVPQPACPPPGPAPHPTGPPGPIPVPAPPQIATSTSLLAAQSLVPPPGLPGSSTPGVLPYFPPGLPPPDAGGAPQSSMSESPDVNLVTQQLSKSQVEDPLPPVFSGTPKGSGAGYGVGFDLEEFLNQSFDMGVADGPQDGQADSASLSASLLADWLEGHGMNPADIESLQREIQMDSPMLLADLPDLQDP
6-phosphogluconate dehydrogenase, decarboxylating (Homo sapiens), sequence (P52209 whole entry, looked up): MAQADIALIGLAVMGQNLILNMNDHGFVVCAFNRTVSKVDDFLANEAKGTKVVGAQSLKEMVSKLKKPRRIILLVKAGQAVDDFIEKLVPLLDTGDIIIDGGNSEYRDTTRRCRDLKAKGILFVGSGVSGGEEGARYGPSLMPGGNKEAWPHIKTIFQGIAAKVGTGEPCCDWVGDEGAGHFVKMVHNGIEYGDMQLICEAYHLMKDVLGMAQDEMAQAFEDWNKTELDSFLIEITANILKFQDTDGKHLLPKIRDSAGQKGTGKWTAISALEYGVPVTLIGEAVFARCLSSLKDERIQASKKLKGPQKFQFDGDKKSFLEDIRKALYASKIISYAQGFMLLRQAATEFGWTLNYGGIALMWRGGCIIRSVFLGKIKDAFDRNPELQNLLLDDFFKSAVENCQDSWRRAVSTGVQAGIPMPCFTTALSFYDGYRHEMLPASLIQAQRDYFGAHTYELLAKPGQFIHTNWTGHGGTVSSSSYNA

C[C@@H](O)[C@H]1C(=O)N2C(C(=O)O)=C(S[C@@H]3CN[C@H](C(=O)N(C)C)C3)[C@H](C)[C@H]12
9470 and 9550: cell count ([17]; measured here: total cells with miR-34 induction, stronger effect = lower value)
9770 and 10500: cell count ([17]; measured here: total cells without miR-34 induction)
74.6% and 72.6% and 92%: viability [2]
inactive: survival [1] 4.17 | parasite load remaining [2] 81% and 101% and 24.6% | fluorescence ratio [3] 1.04 | inhibition [4] 2.77% | inhibition [5] -0.87% | fluorescence ratio [6] 0.99 | z-score [7] -0.132 | nuclear beta-catenin stimulation ([8]; at 10 µM) -1.7% and -0.1% | insulin secretion stimulation [9] 1.9% and 2% | viability decrease [10] -24.1% and -19.8% | tube area decrease [11] -3.2% and 11.7% | GLP1 secretion stimulation [12] -1.2% and -6.2% | inhibition of viability [13] 3.6% and 6.7% | viability decrease (inhibition) [14] 9.5% and 15.1% | viability decrease (inhibition) [15] -2.2% and -3.6% | mean signal [16] 272 | fold change ([17]; stronger effect = lower value, cell number ratio, induced over uninduced) 0.969 and 0.909 | z-score [18, 52] 0.815 and 0.0614 | remaining NAD [19] 10 nM | z-score [20] 1.23 | log fold change Tl+ flux [21] 0.000985 | log fold change Tl+ flux [22] 0.00288 | log fold change Tl+ flux [23] -0.00534 | log fold change Tl+ flux [24] -0.00589 | log fold change Tl+ flux [25] -0.0284 | log fold change Tl+ flux [26] -0.0931 | log fold change Tl+ flux [27] -0.0201 | log fold change Tl+ flux [28] -0.042 | log fold change Tl+ flux [29] 0.0148 | log fold change Tl+ flux [30] -0.00332
1% and 0.5%: nuclear beta-catenin stimulation ([8]; stimulation, at 2 µM)
1.23 and -0.866: z-score [18, 53]
0.61 and 1.16: fold change ([17]; measured here: relative caspase fold change +Dox/-Dox)

CN(C)CCOC(c1ccccc1)c1ccccc1
1.28: normalised cell number ([43]; measured here: epithelial PC-3E GFP cell survival)
1.37: normalised cell number ([43]; measured here: mesenchymal TEM4-18 mCherry cell survival)
2: inclusion score [37]
0.641 and 0.428 and 1.04: z-score [18, 53]
1.11: cytochrome c release ratio [34]
1.07: aggregation suppression score [38]
8.03%: glutamate uptake change [36]
85.2%: inhibition of aggregation [35]
-3.14: rescue above control [33]
active: viability decrease (inhibition) [14] 57.8%
-1%: nuclear beta-catenin stimulation ([8]; stimulation, at 2 µM)
1.18: score [32]
15.6%: inhibition [31]
inactive: period change [39] -0.01 h | survival [1] 14 | inhibition [40] -1% | fluorescence ratio (interference) [41] 1 | fluorescence ratio [3] 1.02 | inhibition [4] -1.19% | inhibition [5] 5.29% | fluorescence ratio [6] 0.99 | z-score [7] -0.533 | nuclear beta-catenin stimulation ([8]; at 10 µM) 0.5% | insulin secretion stimulation [9] 14.4% | viability decrease [10] -17.4% | tube area decrease [11] 1% | GLP1 secretion stimulation [12] 4.4% | inhibition of viability [13] 36.7% | viability decrease (inhibition) [15] 1% | inhibition [42] 11.2% | mean signal [16] 216 | red/green cell ratio (normalised) ([43]; actives lie on both sides, counts scaled to control wells, 1 = unselective) 1.07 | outcome [44] | outcome [45] | outcome [46] | outcome [47] | outcome [48] | outcome [49] | outcome [50] | z-score [18, 52] -0.301 and 0.806 and -0.802 | remaining NAD [19] 10 nM | luciferase signal [51] 36 AU | z-score [20] -0.255 and 0.81 and 0.09 | log fold change Tl+ flux [21] 0.0428 | log fold change Tl+ flux [23] 0.0216 | log fold change Tl+ flux [25] -0.0145 | log fold change Tl+ flux [26] 0.00435 | log fold change Tl+ flux [27] 0.00179 | log fold change Tl+ flux [28] 0.0139

— PubChem BioAssay
